Most compounds without a hit are left out; they make up all but 4.7% or so of the library.
RecA intein inh = Mtb RecA intein splicing inhibitors, primary screen, biochemical, fluorescence, HTS | cell-free RecA intein splicing | 290,000 tested, 0.75% active | inhibition, % (concentration not given with the values) | Protein RecA (Mycobacterium tuberculosis (strain ATCC 25618 / H37Rv)), P9WHJ3; in the data active = inhibition above about 30%;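 note: 0% = vehicle wells and 100% = reference inhibitor control wells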
Target sequence (P9WHJ3 whole entry, looked up): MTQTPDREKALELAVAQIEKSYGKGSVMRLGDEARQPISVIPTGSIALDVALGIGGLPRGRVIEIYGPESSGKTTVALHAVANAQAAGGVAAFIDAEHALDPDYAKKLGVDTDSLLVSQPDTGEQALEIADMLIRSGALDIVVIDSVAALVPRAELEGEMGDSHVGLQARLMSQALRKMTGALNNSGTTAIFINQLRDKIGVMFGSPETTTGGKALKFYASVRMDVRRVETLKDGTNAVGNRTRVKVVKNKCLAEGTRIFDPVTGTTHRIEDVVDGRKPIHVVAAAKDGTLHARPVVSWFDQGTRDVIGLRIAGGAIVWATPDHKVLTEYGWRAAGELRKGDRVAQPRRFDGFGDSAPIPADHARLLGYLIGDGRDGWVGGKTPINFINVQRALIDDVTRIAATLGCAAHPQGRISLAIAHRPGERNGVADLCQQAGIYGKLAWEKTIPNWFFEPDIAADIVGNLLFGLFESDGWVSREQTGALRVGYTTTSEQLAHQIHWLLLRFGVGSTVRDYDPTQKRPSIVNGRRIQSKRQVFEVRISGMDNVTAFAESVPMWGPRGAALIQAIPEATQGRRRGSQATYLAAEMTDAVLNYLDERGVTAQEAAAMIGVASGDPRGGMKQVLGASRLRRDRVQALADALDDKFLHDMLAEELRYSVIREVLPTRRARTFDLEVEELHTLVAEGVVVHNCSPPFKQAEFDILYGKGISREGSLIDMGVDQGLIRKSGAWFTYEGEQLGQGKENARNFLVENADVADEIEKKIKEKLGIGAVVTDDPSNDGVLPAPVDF
VHR inh abs = VHR1 phosphatase inhibitors, primary screen, biochemical, absorbance, uHTS. recombinant VHR phosphatase, pNPP absorbance. inhibition, % at 13.3 µM. 290,000 tested, 0.52% active; in the data active = inhibition above about 50%
3CLpro inhibitor = SARS-CoV 3CLpro protease inhibitors, primary screen, biochemical, quenched FRET; AID 1706, 2009; 290,000 tested, 0.14% active; recombinant SARS-CoV 3CLpro, quenched FRET peptide cleavage; inhibition, % at 6 µM; in the data active = inhibition above about 12%
CCHF vOTU inh = CCHFV vOTU protease inhibitors, primary screen, biochemical, Pep-AMC substrate, fluorescence. inhibition, % at 11.5 µM. 370,000 tested, 0.55% active. AID 651958, 2012; in the data active = inhibition above about 30%; note: 0% = vehicle wells with enzyme and 100% = no enzyme wells
GDH-TPI counter-1 = GDH-TPI coupling enzyme inhibitors, primary screen, artefact control for M. tuberculosis FBA inhibitor project, biochemical, absorbance, full deck. 360,000 tested, 1.2% active. inhibition, % at 4.8 µM. AID 588335, 2011. GDH-TPI coupled enzyme counterscreen, NADH absorbance; in the data active = inhibition above about 30%;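 note: 0% = DMSO wells and 100% = wells lacking the enzyme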
Mtb FBA inh = Mtb FBA enzyme inhibitors, primary screen, biochemical, fluorescence, strain H37Rv; Fructose-bisphosphate aldolase (Mycobacterium tuberculosis (strain ATCC 25618 / H37Rv)), …; 360,000 tested, 2.3% active; purified M. tuberculosis FBA, fluorescence read-out; inhibition, % at 1 µM;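 note: 0% = vehicle and 100% = reference inhibitor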
Mtb FBA confirm = M. tuberculosis aldolase blockers, biochemical, fluorescence, strain H37Rv, confirmation; purified M. tuberculosis FBA, fluorescence read-out; shares compounds with Mtb FBA inh; 5,600 tested, 78% active; inhibition, % at 1 µM;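 note: 0% = vehicle wells and 100% = reference inhibitor wells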
GDH-TPI counter-2 = GDH-TPI coupling enzyme inhibitors, artefact control for M. tuberculosis FBA inhibitor project, biochemical, fluorescence, high throughput. inhibition, % at 1 µM. 5,600 tested, 81% active. AID 652141, 2013. GDH-TPI coupled enzyme counterscreen. shares compounds with Mtb FBA inh; in the data active = inhibition above about 10%
* = called active by the depositor; . = not tested or not shown; + = active, no number. Cut-off read from the data, not from the text of the source, unless noted: active = inhibition above about 27%; inactive = the rest.

SMILES	RecA intein inh	VHR inh abs	3CLpro inhibitor	CCHF vOTU inh	GDH-TPI counter-1	Mtb FBA inh	Mtb FBA confirm	GDH-TPI counter-2
CC12CCC(=O)N1c1c(sc3nc(N4CCOCC4)c4c(c13)CCCC4)C(=O)N2 (stereo unspecified)	-147	16	-2	-58	27	63*	122*	113*
Cc1c(C)c2ccc(OCC(=O)NC3CCN(Cc4ccccc4)CC3)cc2oc1=O	-2	1	-7	-25	13	39*	50*	39*
COc1ccc(C2Nc3ccccc3C(=O)N2Cc2ccccc2)cc1 (stereo unspecified)	.	13	2	-60	4	39*	167*	135*
CC1CN(c2nc3ccccc3nc2NS(=O)(=O)c2ccccc2)CC(C)O1 (stereo unspecified)	.	.	.	-5	10	7	.	.
COc1ccc(C2CC(=O)Oc3c2c(=O)n(C)c2ccccc32)c(OC)c1OC (stereo unspecified)	-5	0	10	2	3	37*	-21	-19
CCN(CC)CCNC(=O)CCc1c(C)nc2c(c(C)nn2-c2ccc(C)c(C)c2)c1C	-1	10	-2	-16	1	36*	197*	196*
Cc1cc(C)cc(Oc2coc3c(CN(C)C)c(O)ccc3c2=O)c1	-4	18	3	-186	22	92*	77*	68*
Cc1cccc(-c2cc(C(=O)NCCCn3ccnc3)c3ccccc3n2)c1	.	20	1	.	.	.	.	.
CC1(C(=O)NCc2ccc(Cl)cc2)CCN1C(=O)Cc1cccc2ccccc12 (stereo unspecified)	.	.	.	10	0	2	.	.
COCCn1nc2cc(C(=O)NCc3cc(C(F)(F)F)cc(C(F)(F)F)c3)ccc2c1OC	-1	-7	4	-27	6	47*	57*	42*
Cc1c(Cc2ccccc2)c(=O)oc2c(C)c(OCC(=O)N[C@@H](Cc3ccccc3)C(=O)O)ccc12	1	1	3	3	12	53*	+	+
COc1ccc(-c2nn3c(-c4n[nH]c5c4CCC5)nnc3s2)cc1	.	.	.	-1	.	.	.	.
CN(C)CCNC(=O)c1c(NC(=O)c2ccccc2)sc2c1CCCC2	0	4	-6	16	22	40*	114*	109*
O=C1NC(=S)NC1(c1ccccc1)c1ccccc1	.	.	.	7	4	0	.	.
COCCCNC(=O)C[C@H]1C[C@H](C(=O)N2CCOCC2)[C@@]2(C)c3[nH]c4cc(-c5ccco5)ccc4c3CCN2C1=O	.	.	.	-37	0	33*	15	11*
COCCN1Cc2cc(C(=O)OC)c3c(c2C1=O)c1ccccc1n3S(=O)(=O)c1ccc(OC)cc1	.	.	.	-2	.	.	.	.
Cc1ccc(-c2cn3c(=O)cc(C)[nH]c3n2)cc1	-5	33	1	-10	13	53*	55*	75*
O=C(NCc1ccccn1)c1cc(-c2ccc(-c3ccccc3)cc2)nc2ccccc12	7	0	3	-26	16	37*	20	15*
COc1ccc(CC(=O)Nc2ccc(N(C)C)c3ccccc23)cc1	-1	-7	-1	-10	3	34*	+	128*
CC1(C(=O)NS(=O)(=O)c2ccc(F)cc2F)CCN1C(=O)C1CCCCC1 (stereo unspecified)	.	.	.	-8	-1	1	.	.
O=C(c1cc2c(=O)n3ccccc3nc2s1)N1CCc2ccccc2C1	-31	10	-5	.	.	.	.	.
CCCN(CCC)CC(O)CN1C(=O)N(CN2C(=O)N(CC(O)CN(CCC)CCC)C(=O)C2(C)C)C(C)(C)C1=O (stereo unspecified)	0	4	3	3	0	0	.	.
Nc1c(C(=O)NC2CCCC2)c2nc3ccccc3nc2n1CC1CCCO1 (stereo unspecified)	-458	15	-1	-27	20	47*	+	+
